Results reported in PubChem BioAssay (NCATS).
Results filed as inconclusive are left out. Activity calls are given as the source filed them. The call rests on the fitted dose curve; in most records, active means well fitted cell-killing curve with a large enough effect; inconclusive means small, poorly fitted or top-dose-only effect, or effect the other way; inactive means no such curve, though single readings can be large or run the other way.
Potency means the concentration at half of the fitted maximal effect.

Test: Quantitative High-Throughput drug screen in 47 multiple myeloma cell lines against the NCATS MIPE library collection: KHM11_PLB cell viability assay (AID 1918962); further: nearly all actives have a fitted effect of over 35% in size
Conditions: KHM11 myeloma cell viability, CellTiter-Glo ATP luminescence, 48 h; series mostly up to 45.8 µM
Description: PI: Beverly A. Mock Ph.D.
Laboratory of Cancer Biology and Genetics,
Center for Cancer Research, National Cancer Institute,
National Institute of Health, Bethesda, Maryland
Drug resistance and disease progression are common in multiple myeloma (MM) patients, underscoring the need for new therapeutic combinations. […] We hypothesized that effective combinations would reduce MYC expression and enhance p16 activity. […] These preclinical data identify potentially useful drug combinations for evaluation in drug-resistant MM and reveal potential mechanisms of combined drug sensitivity.
Described herein is the primary MIPE qHTS used to cherrypick compounds. Validated compounds were then further tested for potential synergistic activiy.
[1] Peat TJ, Gaikwad SM, Dubois W, Gyabaah-Kessie N, Zhang S, Gorjifard S, Phyo Z, Andres M, Hughitt VK, Simpson RM, Miller MA, Girvin AT, Taylor A, Williams D, D'Antonio N, Zhang Y, Rajagopalan A, Flietner E, Wilson K, Zhang X, Shinn P, Klumpp-Thomas C, McKnight C, Itkin Z, Chen L, Kazandijian D, Zhang J, Michalowski AM, Simmons JK, Keats J, Thomas CJ, Mock BA. Drug combinations identified by high-throughput screening promote cell cycle transition and upregulate Smad pathways in myeloma. Cancer Lett. 2023 Aug 1;568:216284. doi: 10.1016/j.canlet.2023.216284. Epub 2023 Jun 24. PMID: 37356470; PMCID: PMC10408729.
SEQUENCE No. (e.g., 1, 2, 3, etc.); […] (e.g., Cells, Incubation, Reagent, etc.); VALUE and DESCRIPTION.
1; Cells; 5 uL; white, solid bottom 1536-well Greiner assay plate.
2; Compounds; 23 nL; Kalypsis pin tool (Wako USA) equipped with a 1536-well pin head to transfer to the assay plates.
3; Incubation; 48 hours; 37C incubation.
4; Reagent;5uL; CellTiter Glo (Promega).
5; Detector; 425V; Luminescence; Viewlux PerkinElmer.
NOTES (numbers refer to Sequence numbers above)
1. The cell-based screening methods employed in this study were like those previously published. Briefly, the corresponding myeloma cell lines were screened in 1,536-well plates with 500 cells, 5-uL per well for inhibition of cell viability (assessed by measuring ATP levels with CellTiterGlo).
2. NCATS MIPE 4.0 library of approved and investigational drugs were added using the Kalypsis pin tool. Wells treated with DMSO only for 100% viability and media only wells for 0% viability were used as controls.
3. The assay plates were covered and incubated for 48 hours in a 37C, 5% CO2 incubator with controlled humidity.
4. After 48 hours, CellTilter-GloTM luminescent substrate mix (Promega) reagent was added to the assay plate and plates we incubated for 5 min at room temperature.
5. Signal was measured as median relative luminescence units on a ViewLux (PerkinElmer) multiplate reader.
[1] Heske CM, Davis MI, Baumgart JT, Wilson K, Gormally MV, Chen L, Zhang X, Ceribelli M, Duveau DY, Guha R, Ferrer M, Arnaldez FI, Ji J, Tran HL, Zhang Y, Mendoza A, Helman LJ, Thomas CJ. Matrix Screen Identifies Synergistic Combination of PARP Inhibitors and Nicotinamide Phosphoribosyltransferase (NAMPT) Inhibitors in Ewing Sarcoma. Clin Cancer Res. 2017 Dec 1;23(23):7301-7311. doi: 10.1158/1078-0432.CCR-17-1121. Epub 2017 Sep 12. PMID: 28899971; PMCID: PMC6636827.
For `CNC(=O)c1cc(Oc2ccc(NC(=O)Nc3cc(C(C)(C)C)nn3-c3ccc4ncccc4c3)c(F)c2)ccn1`, the Potency was 2640 nM (active). With `CC(C)c1cnn2c(NCc3ccccc3)cc(N[C@@H](CO)[C@H](O)CO)nc12` the Potency was 148 nM (active). In the case of `Cc1cc(Nc2nc(N[C@@H](C)c3ccc(F)cc3)c(C#N)cc2F)n[nH]1`, the Potency is reported as 8330 nM (active). In the case of `CCN1CCN(Cc2ccc(-c3cc4c(N[C@H](C)c5ccccc5)ncnc4[nH]3)cc2)CC1`, the Potency is reported as 5900 nM (active). For `C[C@@H]1COC(Nc2ccc3ncnc(Nc4ccc(OCc5nccs5)c(Cl)c4)c3c2)=N1`, the Potency was 16600 nM (active). With `C=C1C(=CC=C2CCC[C@]3(C)[C@@H]([C@H](C)C=C[C@H](C)C(C)C)CC[C@@H]23)C[C@@H](O)C[C@@H]1O` the Potency was 9350 nM (active). With `CN1CC[C@@H](c2c(O)cc(O)c3c(=O)cc(-c4ccccc4Cl)oc23)[C@@H](O)C1` the Potency was 23.5 nM (active). For `COc1c(OCCCN2CCOCC2)ccc2c3n(c(=NC(=O)c4cnc(N)nc4)nc12)CCN3`, the Potency was 575 nM (active). In the case of `CN(c1ncccc1CNc1nc(Nc2ccc3c(c2)CC(=O)N3)ncc1C(F)(F)F)S(C)(=O)=O`, the Potency is reported as 2960 nM (active). For `CC[C@H]1CN2CCc3cc(OC)c(OC)cc3[C@H]2C[C@@H]1C[C@@H]1NCCc2cc(OC)c(OC)cc21`, the Potency was 166 nM (active). For `COc1cc(C(=O)N2CCC(N3CCN(C)CC3)CC2)ccc1Nc1ncc2c(n1)N(C)c1ccccc1C(=O)N2C`, the Potency was 7430 nM (active). In the case of `Cc1[nH]c2ccccc2c1CCNCc1ccc(C=CC(=O)NO)cc1`, the Potency is reported as 148 nM (active). In the case of `Cc1cc(Nc2cc(NC(=O)c3c(Cl)cccc3Cl)ccn2)nc(N)n1`, the Potency is reported as 8330 nM (active). For `CCn1nnc2c(N3CCOCC3)nc(-c3ccc(NC(=O)Nc4ccc(C(=O)N5CCN(C)CC5)cc4)cc3)nc21`, the Potency was 5.9 nM (active). With `Cc1cn(-c2cc(NC(=O)c3ccc(C)c(Nc4nccc(-c5cccnc5)n4)c3)cc(C(F)(F)F)c2)cn1` the Potency was “inactive”. For `CCOc1ccccc1OCCNC(C)Cc1ccc(OC)c(S(N)(=O)=O)c1` (stereo not given), the Potency was “inactive”. In the case of `COc1cc2c(Oc3ccc(NC(=O)C4(C(=O)Nc5ccc(F)cc5)CC4)cc3F)ccnc2cc1OCCCN1CCOCC1`, the Potency is reported as 7430 nM (active). For `O=C(Nc1cc(C(F)(F)F)cc(C(F)(F)F)c1)c1cc(Cl)ccc1O`, the Potency was 1480 nM (active). With `O=C(O)c1ccc2c(c1)nc(Nc1cccc(Cl)c1)c1ccncc12` the Potency was 5900 nM (active). In the case of `C=CC(=O)Nc1cc2c(Nc3ccc(F)c(Cl)c3)ncnc2cc1C#CC(C)(C)N1CCN(C)CC1`, the Potency is reported as 2090 nM (active). With `CCn1cc(-c2ccnc3[nH]c(-c4cccc(CN(C)C)c4)cc23)c(-c2ccc(NC(=O)N(C)C)cc2)n1` the Potency was 3320 nM (active). With `O=C(O)C1(Cc2cccc(Nc3nccs3)n2)CCC(Oc2cccc(Cl)c2F)CC1` (stereo not given) the Potency was 264 nM (active). For `Nc1ncnc2c1c(-c1cnc3[nH]ccc3c1)nn2C1CCCC1`, the Potency was 296 nM (active). In the case of `Cn1cc(-c2[nH]c3cc(NC(=O)[C@H](N)C4CCCCC4)cc4c3c2C=NNC4=O)cn1`, the Potency is reported as 1480 nM (active). For `CCCCN1CCC(CNC(=O)c2c3n(c4ccccc24)CCCO3)CC1`, the Potency was 11800 nM (active). In the case of `CN1CCN(c2ccc3nc(-c4c(N)c5c(F)cccc5[nH]c4=O)[nH]c3c2)CC1`, the Potency is reported as 2090 nM (active). For `Cc1cc(CN2CCN(c3c(Br)cnc4nc(-c5ccc(N6CCN(C)CC6)cc5)[nH]c34)CC2)no1`, the Potency was 5260 nM (active). For `CC(=O)OCC(=O)[C@@]1(O)[C@H](C)C[C@H]2[C@@H]3C=C(C)C4=Cc5c(cnn5-c5ccccc5)C[C@]4(C)[C@@H]3[C@@H](O)C[C@@]21C`, the Potency was 16600 nM (active). In the case of `COCCOc1ccc2c(c1)ncn2-c1ccc2cccc(N3CCC(N)CC3)c2n1`, the Potency is reported as 9350 nM (active). In the case of `CC(C)c1nn(-c2c(Cl)cccc2Cl)c2nc(Cc3ccc(OCCO)cc3)[nH]c(=O)c12`, the Potency is reported as 148 nM (active). In the case of `COc1cc2c(cc1-c1c(C)noc1C)ncc1[nH]c(=O)n([C@H](C)c3ccccn3)c12`, the Potency is reported as 2960 nM (active). In the case of `O=C(CCCCCCC(=O)Nc1ccc([C@H]2O[C@@H](CSc3nc(-c4ccccc4)c(-c4ccccc4)o3)C[C@@H](c3ccc(CO)cc3)O2)cc1)NO`, the Potency is reported as 14800 nM (active). With `CC(C)c1ccc(Cn2ccc3c4c(N)nc(NC5CC5)nc4ccc32)cc1` the Potency was 14800 nM (active). With `Nc1nc(Nc2ccc(S(N)(=O)=O)cc2)nn1C(=O)c1c(F)cccc1F` the Potency was 2960 nM (active). For `COc1ccc(CC2SC(=O)NC2=O)cc1C(=O)NCc1ccc(C(F)(F)F)cc1` (stereo not given), the Potency was “inactive”. In the case of `Nc1cccc(-c2cc3c(Oc4cccc(O)c4)ncnc3[nH]2)c1`, the Potency is reported as 16600 nM (active). With `CCc1c2c(nc3ccc(O)cc13)-c1cc3c(c(=O)n1C2)COC(=O)[C@]3(O)CC` the Potency was 166 nM (active). With `COc1cc(C)c(Sc2cnc(NC(=O)c3ccc(CNC(C)C(C)C)cc3)s2)cc1C(=O)N1CCN(C(C)=O)CC1` (stereo not given) the Potency was 18700 nM (active). In the case of `COc1cc(=C2C=c3ccccc3=N2)[nH]c1=Cc1[nH]c(C)cc1C`, the Potency is reported as 418 nM (active). With `C#Cc1cccc(Nc2ncnc3cc(OC)c(OCCCCCCC(=O)NO)cc23)c1` the Potency was 372 nM (active).
